In PubChem BioAssay AID686978 (National Center for Advancing Translational Sciences (NCATS), 2013):
In all, about 420,000 compounds went through this assay and about 64,000 (15%) were called active. Roughly 27% stayed inconclusive and do not appear here. Calls follow the shape of the dose curve; as a rule, active = well fitted inhibition curve with a large enough effect; inconclusive = small, poorly fitted or top-dose-only effect; inactive = flat fitted curve, though single readings scatter. These entries were drawn from the full list. Entries that show only a call come without a potency.

assay: qHTS for Inhibitors of human tyrosyl-DNA phosphodiesterase 1 (TDP1): qHTS in cells in absence of CPT; settings: DT40 Tdp1-/- hTDP1 cells, no CPT, ATP luminescence, 48 h; activity change, negative = growth inhibition: at 46.2 µM (top of the series); also: nearly all actives have a fitted effect of over 55% in size
Outline: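 Readout: luminescence from CellTiter-Glo after 30 min in the dark at RT. Cells: DT40 Tdp1-/- with stable hTDP1, 400/well. Exposure: compounds alone, ≥48 hr, 37 °C.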
Potency is read from the fitted curve at half-maximal effect.

Row | Structure (SMILES) | Potency
1 | Cc1ccc(-c2noc(CC(c3ccccc3)c3ccccc3)n2)cc1 | inactive
2 | Cc1cc2nc(C(F)(F)F)cc(-c3cccs3)n2n1 | inactive
3 | CC(=O)c1ccc(N2C(=NC(=O)C(C)C)SC3CS(=O)(=O)CC32)cc1 (stereo unspecified) | inactive
4 | COc1cccc(C(=O)Oc2cc(C)[nH]c(=O)c2[N+](=O)[O-])c1 | inactive
5 | CCc1cc2c(cc3c(=O)n(CC(=O)N4CCN(c5cc(Cl)ccc5C)CC4)nc(CC)n32)s1 | inactive
6 | C=CC1=C(C(=O)O)N2C(=O)[C@@H](NC(=O)/C(=N\OCC(=O)O)c3csc(N)n3)[C@H]2SC1 | inactive
7 | c1ccc(Nc2nc(-c3ccncc3)cs2)nc1 | 16.4 µM (active)
8 | COc1ccc(-n2c(C)nc3c(cnn3-c3ccccc3)c2=O)cc1 | 16.4 µM (active)
9 | CCCOc1ccc(Cn2c(O)cc(=O)[nH]c2=O)cc1 | inactive
10 | COc1ccc(Cn2nnc3c(=O)[nH]c(C4CCN(C(=O)c5ccccc5Cl)CC4)nc32)cc1 | inactive
11 | CN(C)C(=O)c1cccc(-c2cnc3c(NC=O)cc(-c4ccc(F)cc4)cn23)c1 | 6.51 µM (active)
12 | O=C(Nc1ccccc1)Nc1nnc(COc2ccccc2F)s1 | 10.3 µM (active)
13 | CN1CCN(CC(=O)Nc2cccc([N+](=O)[O-])c2)CC1 | inactive
14 | Cc1cc([N+](=O)[O-])c(-c2ccc(/C=N/n3cnnc3)o2)cc1Cl | inactive
15 | CCOCc1nnc(NC(=O)CCS(=O)(=O)Cc2ccccc2)s1 | 18.4 µM (active)
16 | Cc1ccc(C)c2c1cc(C)c1nnc(SCC(=O)Nc3cccc(C(=O)O)c3)n12 | inactive
17 | Cc1cccn2c(=O)c3cc(C(=O)NC4CCCCC4)sc3nc12 | inactive
18 | CCCCCCCCCCCCC(NC(C)=O)(C(=O)OCC)C(=O)OCC | 20.6 µM (active)
19 | CC(C)CCn1c(CN(C)Cc2ccccc2)nc2c1c(=O)n(C)c(=O)n2C | 6.51 µM (active)
20 | COc1ccc(C/C(N)=N/OC(=O)c2ccco2)cc1OC | inactive
21 | O=C(CSCC(=O)Nc1cccc([N+](=O)[O-])c1)Nc1ccccc1 | inactive
22 | O=C(NCC(=O)N1CCN(c2ccccc2F)CC1)c1cccs1 | inactive
23 | CCC1=C(OC(=O)N(CC)CC)N2C(=O)OC(=NCC3CC3)[C@]2(C)[C@H]2C1=CC[C@H]1C(=O)N(CC(=O)OC)C(=O)[C@H]12 | inactive
24 | CNC(=O)/C(C#N)=C/c1c(F)cccc1Cl | 9.2 µM (active)

Row | Structure (SMILES) | Potency
25 | CCOc1ncccc1C(=O)OCc1cn2cc(Cl)ccc2n1 | inactive
26 | CC[C@]12c3[nH]c4ccc(Cl)cc4c3CCN1C(=O)[C@@H](CC(=O)NCCCOC)C[C@@H]2C(=O)N1CCN(C(=O)C2CC2)CC1 | inactive
27 | Nc1scc(-c2ccncc2)c1Cl | inactive
28 | O=C(NCCc1ccccn1)c1cc(C(=O)C2CCCCC2)c[nH]1 | inactive
29 | O=C(Nc1ccc(F)cc1)c1cccnc1N1CCOCC1 | inactive
30 | Cc1nnc(OCC(=O)NCCC2=CCCCC2)c2ccccc12 | inactive
31 | COc1ccc(Cc2nnc(NS(=O)(=O)Cc3ccccc3)s2)cc1 | inactive
32 | CCOC(=O)Cc1csc(NC(=O)CSc2ccc(Br)cc2)n1 | 16.4 µM (active)
33 | COc1ccccc1N1CCN(C(=O)C(=O)N/N=C/c2ccccc2F)CC1 | inactive
34 | O=C(O)c1cccc(NC(=O)c2cc(-c3cccc(Cl)c3)nc3ccccc23)c1 | inactive
35 | N#Cc1c(NC(=O)c2ccc(N3CCOCC3)c([N+](=O)[O-])c2)sc2c1CCCC2 | 6.51 µM (active)
36 | CCCn1nc(C(=O)NNC(=O)CSCC(=O)Nc2cc(C)on2)c2ccccc2c1=O | inactive
37 | O=C(Nc1ccccc1-c1nnn(CC(=O)N2CCN(c3ccccc3)CC2)n1)c1cccs1 | 23.1 µM (active)
38 | O=C(OCc1nnc(-c2ccccc2)o1)c1ccc2c(c1)C(=O)N(CCc1ccccc1)C2=O | inactive
39 | COc1ccc(-c2onc(C)c2C)cc1S(=O)(=O)NCc1cccs1 | 18.4 µM (active)
40 | COc1ccccc1N(CC(=O)Nc1ccccc1C(=O)N1CCCC1)S(C)(=O)=O | inactive
41 | CNC(=O)c1sc(NCc2ccccc2OC)nc1C | inactive
42 | CC(O)c1nc2ccccc2n1Cc1ccc([N+](=O)[O-])cc1 (stereo unspecified) | inactive
43 | COc1ccc(-c2onc3ccc(C(C)=O)cc23)cc1 | inactive
44 | Cc1ccc2c(c1)C1CN(C)CCC1N2C(=S)Nc1ccc(Cl)cc1Cl (stereo unspecified) | inactive
45 | CCCCN(C)CCNC(=O)C1CCCN(S(=O)(=O)c2cccc3nsnc23)C1 (stereo unspecified) | inactive
46 | COc1ccc(Cc2nnc(SCC(=O)c3cccc([N+](=O)[O-])c3)n2C)cc1 | inactive
47 | Cc1ccn2c(=O)c(C(=O)NCCC3=CCCCC3)c(O)nc2c1 | 20.6 µM (active)
48 | O=C(Nc1ccccc1F)c1ccc2c(c1)OCO2 | inactive

Row | Structure (SMILES) | Potency
49 | O=C(CSc1oc(-c2ccccc2)nc1S(=O)(=O)c1ccc(Br)cc1)NC1CCCCC1 | inactive
50 | CC(C)C[C@H]1CNC(=S)N1C[C@H]1CCCN1C[C@H](Cc1ccc(O)cc1)N1C[C@H](Cc2ccc(O)cc2)N(CC2CCCCC2)C1=S | 25.9 µM (active)
51 | Brc1cccc[n+]1Cc1cccc(C[n+]2ccccc2Br)c1 | 20 µM (active)
52 | CCNc1nc(Oc2ccc(C(=O)OC)cc2)nc(N2CCOCC2)n1 | inactive
53 | CCOC(=O)[C@@H]1[C@H]2COc3ccc(Br)cc3[C@H]2N2C(=O)N(c3ccc(C)cc3)C(=O)[C@@]12C | 20.6 µM (active)
54 | Cc1ccc(C(=O)Nc2ccc(C(=O)O)cc2)cc1S(=O)(=O)Nc1ccccc1 | inactive
55 | CN(C)/C=C(/C(=O)c1ccc(Cl)cc1)S(=O)(=O)c1ccccc1 | inactive
56 | CC(C)(C)NC(=O)Cn1cnc2cc([N+](=O)[O-])ccc2c1=O | inactive
57 | COc1ccc(CCn2c(NCCCN3CCOCC3)nc3c2c(=O)[nH]c(=O)n3C)cc1 | inactive
58 | N#C/C(C(=O)N1CCOCC1)=C1/SC(Cc2ccc(F)cc2)C(=O)N1c1ccccc1 (stereo unspecified) | inactive
59 | Cc1nn(C)cc1C(=O)NNC(=S)Nc1ccc(Cl)cc1 | inactive
60 | CC(C)Cc1nnc(NC(=O)CCNC(=O)c2ccccc2Cl)s1 | inactive
61 | CC1CN(C(=O)c2ccccc2NS(=O)(=O)c2cccc([N+](=O)[O-])c2)CC(C)O1 (stereo unspecified) | inactive
62 | Nc1nc(SC23CC4CC(CC(C4)C2)C3)ns1 | inactive
63 | Cc1ccc(C(=O)N/C(=C/C=C/c2ccccc2)C(=O)NCc2ccco2)cc1 | inactive
64 | CC(CCc1ccccc1)NC(=O)c1ccc(Br)o1 (stereo unspecified) | inactive
65 | O=C(Nc1cc(C(F)(F)F)ccc1Cl)c1cc2nc(-c3ccc4c(c3)OCO4)cc(C(F)(F)F)n2n1 | inactive
66 | Oc1c(C=Nc2cccc3nsnc23)ccc2ccccc12 | inactive
67 | CCCCCN(C(=O)NC(=O)Nc1cccc(C)c1C)S(C)(=O)=O | inactive
68 | CSc1ccccc1NC(=O)Cc1ccc(Br)cc1 | inactive
69 | CC(C)C(C(=O)NCc1ccco1)N(CC1CCCO1)C(=O)CNS(=O)(=O)c1ccc(F)cc1 (stereo unspecified) | inactive
70 | O=C1NC(c2ccccc2)Oc2ccccc21 (stereo unspecified) | inactive
71 | COc1cccc(CCNC(=O)c2cccc(NC(=O)C3=C(C)OCCS3)c2)c1 | inactive
